This is an account of results in PubChem BioAssay.

Calls of active or inactive are those of the source. Unless noted, how the calls were made is not given here.

Assay [1] has as its system Wnt5a (protein binding on small-molecule microarray). Put plainly: small molecules binding Wnt5a protein – biophysical, small-molecule microarray, 635/667 nm fluorescence, primary screen (AID 1142).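 Further: fluorescence read at 667 nm with signal to noise per printed feature.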 Particulars: 635 nm fluorescence, higher = more signal.
Assay [2] in a line: ATP-based viability of Huh7 replicon cells – cell-based, CellTiter-Glo luminescence, basal, 48 h, cytotoxicity control for HCV replication inhibitor project, primary screen (AID 1143).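 Further: Huh7 hepatoma cells carrying a hepatitis C replication reporter with no stimulus; test concentration not given here.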 Conditions: higher = more signal, called active from +8 up or from −8 down. In general terms: In antiviral work, replicon cells carry a viral genome segment that copies itself.
The nature of assay [3]: Pseudomonas biofilm growth suppression – PAO1 strain, BacTiter-Glo luminescence, LB-PBS, primary screen (AID 1144). Particulars: P. aeruginosa PAO1 biofilm, 12 h, higher = more signal.
Assay [4] in a line: basal CRE-LacZ reporter activity in PC12 – cell-based, unstimulated, primary screen (AID 1145). Particulars: no forskolin, luminescence, 4.5 h, higher = more signal, called active from +8 up or from −8 down.
The nature of assay [5]: forskolin-driven CRE-LacZ activity in PC12 – cell-based, CRE-LacZ reporter, forskolin-stimulated, primary screen (AID 1146).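 Further: PC12 cells with 6xCRE LacZ reporter stimulated by forskolin 10 µM; beta-galactosidase reporter signal reflecting CREB driven transcription.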 Conditions: luminescence, 4.5 h, higher = more signal, called active from +8 up or from −8 down.
Assay [6] has as its target Streptavidin (Streptomyces avidinii) (UniProt P22629). Put plainly: compounds binding control protein streptavidin – biophysical, small-molecule microarray, 635/667 nm fluorescence, artefact control for SMM compound annotation, primary screen (AID 1147).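 Further: signal reflects streptavidin binding to arrayed compounds as a control protein.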 Particulars: higher = more signal.
A short description of assay [7]: probe aInhba binding on compound microarray – biochemical, small-molecule microarray, 635/667 nm fluorescence, primary screen (AID 1148).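 Further: score merges 667nm spot fluorescence with signal-to-noise for antibody binding to printed compounds.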 Conditions: higher = more signal.
Assay [8] has as its target Torsin-1A (Homo sapiens) (UniProt O14656). Put plainly: TOR1A wild-type binding on microarray – cell lysate, small-molecule microarray, lysate, 635/667 nm, primary screen (AID 1149). Particulars: COS7 hTOR1A-WT lysate, 635 nm fluorescence, higher = more signal.
The target is the same in assay [9]. The assay is described as follows: torsin A mutant lysate binding on microarrays – cell lysate, small-molecule microarray, COS7 lysate, 635/667 nm fluorescence, primary screen (AID 1150).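 Further: score pools 667 nm emission and signal to noise measuring lysate protein binding.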 Conditions: COS7 hTOR1A mutant lysate, 635 nm fluorescence, higher = more signal.
In assay [10] the test system is Sonic hedgehog protein (Shh). The assay is described as follows: Sonic hedgehog microarray binding compounds – biochemical, small-molecule microarray, 635/667 nm fluorescence, primary screen (AID 1151).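 Further: Shh protein binding to compounds spotted on small-molecule microarray slides; score combines spot fluorescence intensity with signal-to-noise across triplicate slides.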 Particulars: 635 nm fluorescence, higher = more signal.
Assay [11] is described as follows: optical density shifts of acrAB sulA E. coli – strain DRC41, OD650, 48 h, E. coli filamentation inducer project, primary screen (AID 1152).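 Further: E. coli MC1000 strain DRC41 lacking acrAB efflux pump and sulA.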 Particulars: higher = more signal, called active from +8 up or from −8 down.
Assay [12] in a line: probe aLefty1 binding on compound microarray – biochemical, small-molecule microarray, 635/667 nm fluorescence, primary screen (AID 1153).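 Further: score merges spot fluorescence with signal-to-noise ratio from the scanned slide images.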 Conditions: higher = more signal.
Assay [13] is described as follows: plasmodial surface anion channel blockers, osmotic lysis – cell-based, P. falciparum Indochina, OD700, 1 h, primary screen (AID 1154). Conditions: P. falciparum Indochina infected RBC osmotic lysis, higher = more signal, called active from +8 up or from −8 down.
The nature of assay [14]: plasmodial surface anion channel blockers, osmotic lysis – cell-based, P. falciparum Indochina, OD700, 2 h, primary screen (AID 1155).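 Further: lysis reports solute entry through the parasite surface anion channel PSAC.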 Particulars: P. falciparum Indochina infected erythrocytes, higher = more signal, called active from +8 up or from −8 down.
Assay [15] is described as follows: changes in parasitized red cell lysis, either direction – P. falciparum Indochina, OD700, 3 h, PSAC antagonist project, primary screen (AID 1156). Conditions: P. falciparum-infected erythrocytes, osmotic lysis, higher = more signal, called active from +8 up or from −8 down.
The nature of assay [16]: plasmodial surface anion channel blockers, osmotic lysis – cell-based, P. falciparum Indochina, OD700, 18 h, primary screen (AID 1157). Particulars: P. falciparum Indochina infected erythrocytes, osmotic lysis OD700, 18 h; higher = more signal, called active from +8 up or from −8 down.
Assay [17] is described as follows: S6 kinase pathway phospho-S6 level changes – cell-based, A549, cytoblot, luminescence, serum-stimulated, primary screen (AID 1158).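 Further: serum-stimulated A549 lung adenocarcinoma cells; signal is phosphorylated S6 detected by cytoblot immunostaining with HRP secondary.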 Conditions: 5 h, higher = more signal.
For assay [18], the target named is NADPH oxidase 2 (Homo sapiens) (UniProt P04839). Put plainly: compounds shifting NOX2 Amplex Red fluorescence – cell-based, HEK293-NOX2, PMA-stimulated, NOX inhibitor project, primary screen (AID 1159). Further: test concentration not given here. Conditions: 45 min, higher = more signal, called active from +8 up or from −8 down.
In assay [19] the target is NADPH oxidase 4 (Homo sapiens) (UniProt Q9NPH5). The assay is described as follows: compounds shifting NOX4 Amplex Red fluorescence – cell-based, HEK293-NOX4, tetracycline-induced, NOX inhibitor project, primary screen (AID 1160). Particulars: HEK293-NOX4, Amplex Red H2O2 fluorescence, 45 min; higher = more signal, called active from +8 up or from −8 down.
In assay [20] the target is NADPH oxidase 5 (Homo sapiens) (UniProt Q96PH1). Put plainly: compounds shifting NOX5 Amplex Red fluorescence – cell-based, HEK293-NOX5, NOX inhibitor project, primary screen (AID 1161). Particulars: HEK293-NOX5, ionomycin, 45 min, higher = more signal.
NADPH oxidase 5 (Homo sapiens), sequence (Q96PH1 whole entry, looked up): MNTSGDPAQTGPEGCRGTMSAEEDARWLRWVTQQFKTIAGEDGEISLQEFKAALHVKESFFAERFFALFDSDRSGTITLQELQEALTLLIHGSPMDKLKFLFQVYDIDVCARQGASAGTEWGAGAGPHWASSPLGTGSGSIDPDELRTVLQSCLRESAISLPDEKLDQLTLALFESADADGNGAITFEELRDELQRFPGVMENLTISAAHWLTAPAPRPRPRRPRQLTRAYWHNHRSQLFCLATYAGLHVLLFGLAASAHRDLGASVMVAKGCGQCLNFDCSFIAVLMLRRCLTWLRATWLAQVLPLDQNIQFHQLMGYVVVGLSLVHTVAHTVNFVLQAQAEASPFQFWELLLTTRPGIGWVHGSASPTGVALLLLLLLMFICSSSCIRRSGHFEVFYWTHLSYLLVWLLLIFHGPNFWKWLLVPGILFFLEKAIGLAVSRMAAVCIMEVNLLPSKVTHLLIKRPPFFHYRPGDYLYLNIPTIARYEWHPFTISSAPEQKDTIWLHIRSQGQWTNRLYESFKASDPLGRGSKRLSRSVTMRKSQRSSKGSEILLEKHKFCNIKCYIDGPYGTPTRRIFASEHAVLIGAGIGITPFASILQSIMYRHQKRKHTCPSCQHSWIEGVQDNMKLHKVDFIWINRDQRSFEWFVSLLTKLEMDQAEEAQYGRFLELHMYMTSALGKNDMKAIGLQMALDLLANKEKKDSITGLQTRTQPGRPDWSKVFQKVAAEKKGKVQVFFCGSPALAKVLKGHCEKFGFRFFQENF

Torsin-1A (Homo sapiens), sequence (O14656 whole entry, looked up): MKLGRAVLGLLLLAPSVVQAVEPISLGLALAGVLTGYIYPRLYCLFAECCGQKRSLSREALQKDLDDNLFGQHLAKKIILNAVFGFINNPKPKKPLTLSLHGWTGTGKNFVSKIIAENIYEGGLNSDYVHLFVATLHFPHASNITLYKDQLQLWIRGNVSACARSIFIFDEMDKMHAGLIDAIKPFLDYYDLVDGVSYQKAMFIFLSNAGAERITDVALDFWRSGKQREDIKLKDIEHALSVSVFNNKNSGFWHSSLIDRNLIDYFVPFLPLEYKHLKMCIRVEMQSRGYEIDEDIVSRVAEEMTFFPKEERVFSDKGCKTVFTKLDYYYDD
NADPH oxidase 4 (Homo sapiens), sequence (Q9NPH5 whole entry, looked up): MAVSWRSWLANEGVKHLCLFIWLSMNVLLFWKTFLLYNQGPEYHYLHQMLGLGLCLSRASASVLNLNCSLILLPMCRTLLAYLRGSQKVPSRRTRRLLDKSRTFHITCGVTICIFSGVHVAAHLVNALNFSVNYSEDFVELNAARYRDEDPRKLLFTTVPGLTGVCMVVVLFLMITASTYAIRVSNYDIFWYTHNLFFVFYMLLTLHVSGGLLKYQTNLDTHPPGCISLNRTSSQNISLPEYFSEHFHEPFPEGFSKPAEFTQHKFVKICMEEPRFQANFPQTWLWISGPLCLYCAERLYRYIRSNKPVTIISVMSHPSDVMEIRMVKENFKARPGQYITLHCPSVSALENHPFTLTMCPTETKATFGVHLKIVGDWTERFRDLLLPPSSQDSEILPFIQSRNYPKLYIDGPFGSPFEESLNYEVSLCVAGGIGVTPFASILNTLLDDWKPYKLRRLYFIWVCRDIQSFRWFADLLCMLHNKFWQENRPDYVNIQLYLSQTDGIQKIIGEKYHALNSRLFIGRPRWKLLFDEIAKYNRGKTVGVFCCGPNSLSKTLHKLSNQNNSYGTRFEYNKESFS
NADPH oxidase 2 (Homo sapiens), sequence (P04839 whole entry, looked up): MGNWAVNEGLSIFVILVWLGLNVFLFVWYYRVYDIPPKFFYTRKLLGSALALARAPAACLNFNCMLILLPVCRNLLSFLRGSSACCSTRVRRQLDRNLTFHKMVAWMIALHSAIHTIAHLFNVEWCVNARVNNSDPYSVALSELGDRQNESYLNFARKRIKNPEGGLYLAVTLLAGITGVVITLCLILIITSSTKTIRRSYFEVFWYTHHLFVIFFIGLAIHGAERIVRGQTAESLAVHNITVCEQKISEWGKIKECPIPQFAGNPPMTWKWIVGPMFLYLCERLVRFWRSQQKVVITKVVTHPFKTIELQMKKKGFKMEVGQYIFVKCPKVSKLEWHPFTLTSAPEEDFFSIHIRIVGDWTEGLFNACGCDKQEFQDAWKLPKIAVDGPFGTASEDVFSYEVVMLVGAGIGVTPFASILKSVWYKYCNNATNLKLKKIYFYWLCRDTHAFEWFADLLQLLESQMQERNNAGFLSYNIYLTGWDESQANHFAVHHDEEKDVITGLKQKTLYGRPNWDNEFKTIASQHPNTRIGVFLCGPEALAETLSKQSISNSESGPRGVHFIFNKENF
Streptavidin (Streptomyces avidinii), sequence (P22629 whole entry, looked up): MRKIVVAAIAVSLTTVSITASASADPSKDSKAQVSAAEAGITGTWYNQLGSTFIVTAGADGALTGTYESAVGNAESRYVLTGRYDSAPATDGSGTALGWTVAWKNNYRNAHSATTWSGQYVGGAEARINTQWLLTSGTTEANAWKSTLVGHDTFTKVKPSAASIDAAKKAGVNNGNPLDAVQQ

For `COc1ccc(C#Cc2ccc3c(c2)[C@]2(C(=O)N3)[C@H](c3ccc(OCCO)cc3)N3[C@H](c4ccccc4)[C@H](c4ccccc4)OC(=O)[C@H]3[C@@H]2C(=O)N2CCN(c3ncccn3)CC2)cc1`, the composite z-score is 0.0992 in [1]; 0.819 in [6]; -0.0521 in assay [7]; 0.433 with Torsin-1A (Homo sapiens) [8]; 0.374 in the assay with Torsin-1A (Homo sapiens) [9]; 0.666 in [10]. In assay [12], this molecule returned a composite z-score of 0.0436. The z-score in assay [2] was -3.47 (inactive); in [3], -0.385 (inactive); in assay [4] it was 0.0653 (inactive); in [5], -0.239 (inactive); in [11], 2.34 (inactive); in [13], 3.2 (inactive). In addition, the z-score was 0.964 (inactive) in assay [14]; -1.48 (inactive) in assay [15]; -0.856 (inactive) in assay [16]; 0.379 in [17]; 1.15 (inactive) in assay [18]; 0.706 (inactive) in [19]. In addition, the z-score in assay [20] came to 1.34.

Turning to `NC(=O)[C@H]1[C@@H]2C(=O)O[C@@H](c3ccccc3)[C@@H](c3ccccc3)N2[C@@H](c2ccc(O)cc2)[C@]12C(=O)Nc1ccc(C#CC3(O)CCCCCC3)cc12`, the composite z-score in assay [1] was found to be 0.0428; in [6] it was 0.387; in assay [7], 0.0074; with Torsin-1A (Homo sapiens) [8], 0.375; with Torsin-1A (Homo sapiens) [9], 1.37; in [10] it was 1.46. Also, in assay [12], the composite z-score was 0.354. The z-score was -4.82 (inactive) in assay [2]; -0.947 (inactive) in [3]; 0.272 (inactive) in [4]; 1.09 (inactive) in assay [5]; 0.359 (inactive) in assay [11]; 2.63 (inactive) in assay [13]. For the same molecule, the z-score in assay [14] was -0.436 (inactive); in [15] it was 0.67 (inactive); in assay [16], -1.08 (inactive); in assay [17], 1.54; in [18], 0.487 (inactive); in assay [19], -0.429 (inactive). In addition, in assay [20], the z-score is -2.14.

Consider `Cc1ccc(S[C@]2(C(=O)O)CC(=O)N(C3CCCCC3)[C@@H]2c2ccc(CO)cc2)cc1`, for which the composite z-score was 0.219 in assay [1]; 1.28 in [6]; 0.112 in [7]; -0.284 with Torsin-1A (Homo sapiens) [8]; -0.249 with Torsin-1A (Homo sapiens) [9]; -0.265 in assay [10]. The same molecule registered a composite z-score in [12] of -0.672. The z-score was -0.0359 (inactive) in assay [2]; -0.78 (inactive) in assay [3]; -0.116 (inactive) in assay [4]; -0.337 (inactive) in assay [5]; 0.858 (inactive) in assay [11]; 2.06 (inactive) in [13]. The z-score in assay [14] was 0.0744 (inactive); in [15], 0.854 (inactive); in assay [16], 0.0854 (inactive); in assay [17], -0.158; in assay [18], 1.09 (inactive); in assay [19], 0.585 (inactive). For the same molecule, in assay [20], the z-score turned out to be 0.763.

Turning to `COCCCNC(=O)[C@@]1(Cc2ccccc2N=[N+]=[N-])N=C(c2ccc(OCCCO)cc2)O[C@H]1c1ccccc1CN=[N+]=[N-]`, the composite z-score in assay [1] was 0.972; in assay [6], 1.08; in assay [7] it was 0.246; in the assay with Torsin-1A (Homo sapiens) [8], 0.554; with Torsin-1A (Homo sapiens) [9] it was 0.752; in assay [10], -0.265. Also, the composite z-score in [12] stood at 0.152. For the same molecule, the z-score in [2] is -5.06 (inactive); in [3], -0.389 (inactive); in [4] it was 1.84 (inactive); in assay [5], -1.75 (inactive); in assay [11] it was 0.871 (inactive); in [13], 24.8 (active). The z-score in assay [14] was 8.62 (active); in [15] it was 2.41 (inactive); in assay [16], 0.74 (inactive); in [17], 2.17; in [18] it was -2.73 (inactive); in assay [19], 0.7 (inactive). The z-score in assay [20] is -1.16.

On to `CCCNC(=O)[C@@]1(Sc2ccc(C)cc2)CC(=O)N(Cc2ccccc2)[C@@H]1c1ccc(CO)cc1I`, for which the composite z-score in assay [1] was 0.308; in assay [6], 0.203; in assay [7], -0.0221; in the assay with Torsin-1A (Homo sapiens) [8], 0.123; in the assay with Torsin-1A (Homo sapiens) [9], 0.485; in assay [10] it was 1.96. The composite z-score in assay [12] is -0.0573. The z-score in assay [2] was -1.81 (inactive); in [3], 0.029 (inactive); in assay [4], 0.0655 (inactive); in [5], 1.08 (inactive); in assay [11], -0.383 (inactive); in assay [13], 6.23 (inactive). Moreover, the z-score is 0.815 (inactive) in [14]; -0.713 (inactive) in assay [15]; 0.206 (inactive) in [16]; -0.374 in assay [17]; 1.04 (inactive) in [18]; -1.94 (inactive) in assay [19]. The z-score in assay [20] amounted to 1.79.

As for `COC(=O)[C@@]1(Cc2ccc(F)cc2)[C@@H]2[C@@H](CC(=O)[C@H]2CC(=O)C(=O)N2CCCC2)CN1C(=O)c1ccccc1`, the composite z-score in [1] was 0.603; in assay [6], 1.48; in assay [7], 1.4; with Torsin-1A (Homo sapiens) [8], 0.0262; with Torsin-1A (Homo sapiens) [9], 0.666; in [10], -0.695. In assay [12], this molecule came in with a composite z-score of 1.33. For the same molecule, the z-score in [2] is -2.93 (inactive); in assay [3], 0.925 (inactive); in assay [4], 0.766 (inactive); in [5], 0.526 (inactive); in assay [11], -1.75 (inactive); in [13], 1.76 (inactive). Further, the z-score in [14] is 0.367 (inactive); in [15], 0.747 (inactive); in assay [16], 0.935 (inactive); in [17], -0.502; in [18], 0.67 (inactive); in assay [19], 0.478 (inactive). Besides, the z-score in assay [20] is 1.28.

Consider `CC(C)C(CO)N1C(=O)[C@@H]2[C@H]3C(=O)OCC=C[C@H]3OC23C=CCN(CCN2CCOCC2)C(=O)[C@@H]13` (stereo not given in full), for which the composite z-score in [1] is -0.406; in assay [6], -0.38; in assay [7] it was -0.128; in the assay with Torsin-1A (Homo sapiens) [8], -0.412; in the assay with Torsin-1A (Homo sapiens) [9], 0.743; in assay [10] it was 1.73. In assay [12], this molecule came in with a composite z-score of -0.263. For the same molecule, the z-score in [2] was 0.29 (inactive); in assay [3] it was 2.66 (inactive); in assay [4], 1.01 (inactive); in [5] it was 1.25 (inactive); in assay [11] it was -0.706 (inactive); in assay [13], 0.897 (inactive). Also, the z-score in assay [14] was -0.136 (inactive); in assay [15] it was 0.675 (inactive); in assay [16], 0.0875 (inactive); in assay [17] it was -0.679; in assay [18], 1.26 (inactive); in assay [19] it was 0.258 (inactive). In addition, in [20], the z-score is 2.02.

Turning to `CN(C)CCCC[C@@H]1NC(=O)[C@H]2C[C@@H](C(=O)NCCCCCCNC(=O)CS)[C@@H](c3ccc(O)cc3)N2C1=O`, the composite z-score in [1] is -0.261; in assay [6], -1.05; in assay [7], -0.224; with Torsin-1A (Homo sapiens) [8], 1.13; with Torsin-1A (Homo sapiens) [9] it was 0.753; in assay [10], 1.92. In assay [12], this molecule displayed a composite z-score of 0.0048. Also, the z-score in [2] is -0.898 (inactive); in assay [3], -0.113 (inactive); in assay [4], -1.21 (inactive); in [5], -0.887 (inactive); in [11], 0.446 (inactive); in [13], 2.46 (inactive). The z-score in assay [14] is 0.374 (inactive); in assay [15], 1.84 (inactive); in [16], 0.178 (inactive); in [17], 0.469; in [18], 1.35 (inactive); in assay [19] it was 1.78 (inactive). Also, the z-score in assay [20] is 1.52.
